The chains are these.
B1: ENSMUSG00000043670.167|Diras1 (ssRNA)
RNA: GGGAGUUCUACAGUCCGACGAUCGCUUCGAUAUCCGCAUGCUAGGUUUGGGGUGCUGAGGGUGGGGUGCCCAGCUGAGAGUCUAUCAGCAAAGUCCCUGUGUGCGGUGAUAGGACUAGUGGCUGCUGCCCUAGGGCUCUGACAGAAUCUGAGCCUCUUUGCUGGUCAUGUGUACUCUGGAGACUGUCCCCCAUGUCUGCCCUGAGUUACGGAGCCCCUGUGGUAUCUGCGAGACUGUCCAGGAGACUUGAGUGGCUCCUGGGCCUGUGUCCCACCCAGAUGAGGGUGACUUAGAAUUCUGUGUCUCUUGCGGUCGCACUAGUGUGGAAUUCUCGGGUGUCAAGG
B2: ENSMUSG00000042529.74|Kcnj12 (ssRNA)
RNA: GGGAGUUCUACAGUCCGACGAUCGCUUCGAUAUCCGCAUGCUAACUUGGGCAAGACUGUUUACAAACAAAAACAAACAAACAAACAAUCAAAAAAAAAACCCACCCCACAAAACACAAGAAAACAUUAACAGGUGGUUCAAUUUUUAAAAUUCCUGGUGUGGGGACAGUUGGAAUUCUACUCAGCGCUGCCAGGCAAGCAGCUGGACGGAGAACCCUGAGGGUUCUCAGAGGUCUGUUUUCUCCCUCACGUGGGCCAGGGCCUUAAGCGAGUUGUCAUGCUUAAGGAUGAAUCAGGCUGCUUGCUCUUGCGGUCGCACUAGUGUGGAAUUCUCGGGUGUCAAGG
B3: ENSMUSG00000032194.238|Kank2 (ssRNA)
RNA: GGGAGUUCUACAGUCCGACGAUCGCUUCGAUAUCCGCAUGCUAAAACCUCAGCAGGGCAGCAUUGAGACUCAUGGACUAAAGGAAAGUGUUCACUCUUCUAGACAAGUGGGUCUCUUGGUUUGAUGGAGUCUUACUCCGCUUGAGUUUUGUAGAAGGGGUUUGUCUAAGGCAUAGAGGCUUGGUUGGCAUAAGAAAAUAAGAUGGACAGAUGGAUGGGUGGAUGGAUGGAUGGCUGAUUGAGUGGGUGGGUGGGUGGAUGGAUGCAUAAAUGAAUAGAUGGAUGGAUGAAUGAACAGAUAGAUCUCUUGCGGUCGCACUAGUGUGGAAUUCUCGGGUGUCAAGG
B4: ENSMUSG00000028439.2|Fam219a|50:54;256:260 (ssRNA)
RNA: GGGAGUUCUACAGUCCGACGAUCGCUUCGAUAUCCGCAUGCUAGACGAGGACCUAGAUCUCAUCCCCCCCAAGUCUGUGAACCCCACCUGCAACACAUGUCAGGCCACUUCCUCCACCGCCUGCCACAUUCAGUAGUGGGCGGGGUCGCCGCGGUGCACGGGGCGCUGACCUGGGCCCGGUGGGAUGCAGCAGGAGAGACCCCUACCCUGCUGGUCCACUGGUCCCCAGCCCCGCGCCUCUUAGAGCCGCCAACCUCGUAACAGUCAUUGCUUCCUCCUAUGGUAGGACGUGUACCUCACACACUCUUGCGGUCGCACUAGUGUGGAAUUCUCGGGUGUCAAGG
B5: ENSMUSG00000058297.541|Spock2|207:211 (ssRNA)
RNA: GGGAGUUCUACAGUCCGACGAUCGCUUCGAUAUCCGCAUGCUAUUUUGAUAUCGGCUCCCCAAAGCCCAAGCCCACAGCCCUAGGAGAGAACCAGGGGCCCAUCUUUGACACCUGGGCCAUCACGAGCCCUCCCGCCUGCAGUUGUCCUAGGGAAAGACCUGGGGGUGCAAAAGGAGAUUCAAGACAUCCGUACCAAGUCAGGCAGAGCUACCCGCUUCUCAGCCCGUGUCCCACUUAAAACCGUCCGAACACAAAUCACUGAGCUUAGAGUUAAACAUUGUGGUCAAGUGCUUGGGUUCCGUCUCUUGCGGUCGCACUAGUGUGGAAUUCUCGGGUGUCAAGG
B6: ENSMUSG00000058297.519|Spock2 (ssRNA)
RNA: GGGAGUUCUACAGUCCGACGAUCGCUUCGAUAUCCGCAUGCUACACAGGAGUCGUGACCACGUGUGAUGGGUGGGCACAGGUCUGCCUUGCUCCAGCCCCCUCCCUUGGUUUCUGUUGGUACCCAUUUGGCUUUUAUCUGCUUUCUGCUUCACCACUAAGUGCGUAGGUGGGGUCUUUUGAUAUCGGCUCCCCAAAGCCCAAGCCCACAGCCCUAGGAGAGAACCAGGGGCCCAUCUUUGACACCUGGGCCAUCACGAGCCCUCCCGCCUGCAGUUGUCCUAGGGAAAGACCUGGGGGUGCAACUCUUGCGGUCGCACUAGUGUGGAAUUCUCGGGUGUCAAGG
B7: ENSMUSG00000061578.447|Ksr2 (ssRNA)
RNA: GGGAGUUCUACAGUCCGACGAUCGCUUCGAUAUCCGCAUGCUAUUUCAGAGGGGAUAGUUCCUUCUAACCUUGUACUGGGACAUCAUCUAUGUCCCCAUCCCCAGAGCUGAAUUAGAGACACCAAGUAGCCUCUUGGGUUGUUUUGUGGGGUGUUCCCCUUGCUGGUCAAAGGAGUGGAAAGCCACCUUGCUGUAAAUGCUCUUGUUUUCUGUAGCAAUCUUGAACUCUUUUUUUUUUUUGUUCGUUUGUUUGUUUGUUUGUUUGUUUGUUUUUUCAAGACAGGGUUUUUCUGUAUAGCCCUGCUCUUGCGGUCGCACUAGUGUGGAAUUCUCGGGUGUCAAGG
B8: ENSMUSG00000031028.308|Tub (ssRNA)
RNA: GGGAGUUCUACAGUCCGACGAUCGCUUCGAUAUCCGCAUGCUAGAACCCUCAGCGAGGUAGCCUUUGUUUACAGUCUAGUUUCUAGAGGGCAGUAGGACUUCCAUGCUGGGGCUGGCCUAUCUCCUGAUGAAAGAUUACAGUGCCAUCUCCUUCCCAUAGUUCUGUGUCUGCCCUCCCUCCCUGACUUUAUAGGGAGAAAUCUCCUGACAUUAGAGGUGAUAGAAACCAGAGCUUUAGUCUAGUCAGGCUGUUUCUCUGGGUUGACAAGUUUAAGGUUGAACAGGCUGAUUUCUGGAAUCUCACUCUUGCGGUCGCACUAGUGUGGAAUUCUCGGGUGUCAAGG
B9: ENSMUSG00000029028.135|Lrrc47 (ssRNA)
RNA: GGGAGUUCUACAGUCCGACGAUCGCUUCGAUAUCCGCAUGCUAAGGCAUUCUAUUGAACAGUAUUUAUUUUUCUACAACAUGUUAAUAGAAUUUUUUUUUAAAUCAGCUGUGCAUAGACAGUUGAGAACAUCAUGUUGUGAGUGUAAUCUUCUUAGAGCUUGUUUCCAGGCACCGUGCUGCCGCCAUGCUCCCAGGGCAGCAUCUGCCUUCCACGGCUGUGCUUGGAACUGUAGUGCUGGUCGUUGUUGGCACAUCUGCGCCUUGGCCAAGGAAGUUAUCUAUGUCCGUGUAGUCCUUUGUAGCUCUUGCGGUCGCACUAGUGUGGAAUUCUCGGGUGUCAAGG
B10: ENSMUSG00000031028.662|Tub (ssRNA)
RNA: GGGAGUUCUACAGUCCGACGAUCGCUUCGAUAUCCGCAUGCUACUGGACCCCAUACUGGUGACCAGCUUGGUGAGGACAGGCAAAAUUUCUCUAGCUGAGAGCACACUUAGCCAGUUUUCACGCCUAGAACAUAUAUGUCGAUUUGCACAUGAUUGUCUUUUCCUAUUUUGGAGUGGUCAGACAUUUUAUUUUUGUUCAAAAUUAUCUGGAGUUUUAGACAAACUUGCAAAACUGUGCUUUUAUUAAGUGACUUUUUGAAUAAACUUUUUGGUAUUCUGAAGCAAAUGUAUUUAUUUAUUGGUCUCUUGCGGUCGCACUAGUGUGGAAUUCUCGGGUGUCAAGG
B11: ENSMUSG00000028439.182|Fam219a|1:10;12:16;18:34;36:53;63:70 (ssRNA)
RNA: GGGAGUUCUACAGUCCGACGAUCGCUUCGAUAUCCGCAUGCUAACACACACACCCACACCCACACACAUACACACACCCACACACACACACACACAUGUACCCGACACACACAUGAGCCUAUCUGUCCAGGGAACCAGAUUGGUGUCCGAGAUGAGGAAAUGGCUGUGGCCUGGGAAAUCAGUGAGAGGCCGCUUGGGAAUGAGAAUGCAGUGGACUGAAAGCACAGCCUGGCCAUCUGGAACCUGGGUUCUGGUCCCAGCCUCGGCAUUCUCCCUGAGCUCCUAAGCAAUUCCCAGGCUUCUCUCUUGCGGUCGCACUAGUGUGGAAUUCUCGGGUGUCAAGG
B12: ENSMUSG00000028439.183|Fam219a|6:10;12:28;30:47;57:64 (ssRNA)
RNA: GGGAGUUCUACAGUCCGACGAUCGCUUCGAUAUCCGCAUGCUAUGUGCCACACCCACACACAUACACACACCCACACACACACACACACAUGUACCCGACACACACAUGAGCCUAUCUGUCCAGGGAACCAGAUUGGUGUCCGAGAUGAGGAAAUGGCUGUGGCCUGGGAAAUCAGUGAGAGGCCGCUUGGGAAUGAGAAUGCAGUGGACUGAAAGCACAGCCUGGCCAUCUGGAACCUGGGUUCUGGUCCCAGCCUCGGCAUUCUCCCUGAGCUCCUAAGCAAUUCCCAGGCUUCUCUAGGGCUCUUGCGGUCGCACUAGUGUGGAAUUCUCGGGUGUCAAGG
B13: ENSMUSG00000028439.181|Fam219a (ssRNA)
RNA: GGGAGUUCUACAGUCCGACGAUCGCUUCGAUAUCCGCAUGCUAUGUGCCUGUGUGUGUGCGUGUGCGUGUGUGUAUGUGUGUGCGUGUGUGUGUGUGUGUGUUGUACCCGAGUGUGUGUUGAGCCUAUCUGUCCAGGGAACCAGAUUGGUGUCCGAGAUGAGGAAAUGGCUGUGGCCUGGGAAAUCAGUGAGAGGCCGCUUGGGAAUGAGAAUGCAGUGGACUGAAAGCACAGCCUGGCCAUCUGGAACCUGGGUUCUGGUCCCAGCCUCGGCAUUCUCCCUGAGCUCCUAAGCAAUUCCCAGCUCUUGCGGUCGCACUAGUGUGGAAUUCUCGGGUGUCAAGG
B14: ENSMUSG00000028439.183|Fam219a (ssRNA)
RNA: GGGAGUUCUACAGUCCGACGAUCGCUUCGAUAUCCGCAUGCUAUGUGCGUGUGCGUGUGUGUAUGUGUGUGCGUGUGUGUGUGUGUGUGUUGUACCCGAGUGUGUGUUGAGCCUAUCUGUCCAGGGAACCAGAUUGGUGUCCGAGAUGAGGAAAUGGCUGUGGCCUGGGAAAUCAGUGAGAGGCCGCUUGGGAAUGAGAAUGCAGUGGACUGAAAGCACAGCCUGGCCAUCUGGAACCUGGGUUCUGGUCCCAGCCUCGGCAUUCUCCCUGAGCUCCUAAGCAAUUCCCAGGCUUCUCUAGGGCUCUUGCGGUCGCACUAGUGUGGAAUUCUCGGGUGUCAAGG
B15: ENSMUSG00000028439.182|Fam219a (ssRNA)
RNA: GGGAGUUCUACAGUCCGACGAUCGCUUCGAUAUCCGCAUGCUAUGUGUGUGUGCGUGUGCGUGUGUGUAUGUGUGUGCGUGUGUGUGUGUGUGUGUUGUACCCGAGUGUGUGUUGAGCCUAUCUGUCCAGGGAACCAGAUUGGUGUCCGAGAUGAGGAAAUGGCUGUGGCCUGGGAAAUCAGUGAGAGGCCGCUUGGGAAUGAGAAUGCAGUGGACUGAAAGCACAGCCUGGCCAUCUGGAACCUGGGUUCUGGUCCCAGCCUCGGCAUUCUCCCUGAGCUCCUAAGCAAUUCCCAGGCUUCUCUCUUGCGGUCGCACUAGUGUGGAAUUCUCGGGUGUCAAGG
B16: ENSMUSG00000028439.181|Fam219a|7:16;18:22;24:40;42:59;69:76 (ssRNA)
RNA: GGGAGUUCUACAGUCCGACGAUCGCUUCGAUAUCCGCAUGCUAUGUGCCACACACACACCCACACCCACACACAUACACACACCCACACACACACACACACAUGUACCCGACACACACAUGAGCCUAUCUGUCCAGGGAACCAGAUUGGUGUCCGAGAUGAGGAAAUGGCUGUGGCCUGGGAAAUCAGUGAGAGGCCGCUUGGGAAUGAGAAUGCAGUGGACUGAAAGCACAGCCUGGCCAUCUGGAACCUGGGUUCUGGUCCCAGCCUCGGCAUUCUCCCUGAGCUCCUAAGCAAUUCCCAGCUCUUGCGGUCGCACUAGUGUGGAAUUCUCGGGUGUCAAGG

Data on 16 molecules can be found in PMC12864922, “TDP-43 directly inhibits mRNA accumulation in neurites through modulation of mRNA stability”.

In all, about 9,900 sequences were measured (“r (bound/input frequency ratio)”: median about 0.7, highest 2% from about 6.5 on). Only a selection was taken, and the highest values are over-represented in it overall.

The target in this test is TDP-43 (Homo sapiens, UniProt Q13148 1-414). The test can be described thus: RNA Bind-n-Seq with designed 260-mer pool; 25 mM Tris-HCl, 150 mM KCl, 3 mM MgCl2, BSA (printed 500 mg/mL), 20 units/mL SUPERase IN; pH not stated; 500 nM RNA pool, 1 h, 4 C; TDP-43 5, 50, 500 nM; high values mean tight binding. To be noted: protein: recombinant; tags: SBP (GST cleaved off with PreScission; pGEX-GST-SBP). The method in brief: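 In 25 mM Tris-HCl, 150 mM KCl, 3 mM MgCl2, BSA and SUPERase IN, 500 nM of an in vitro-transcribed 260-nt 3′ UTR oligo pool was incubated for 1 h at 4 °C with SBP-tagged TDP-43 (5, 50 or 500 nM) captured on streptavidin beads. RNA remaining after washes was biotin-eluted, reverse transcribed, PCR-amplified and sequenced. Binding, R, is the bound-sample abundance of each oligo, normalized to mapped reads, divided by its abundance in input. Each duplicate used a separate, independent protein batch.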
Chain of TDP-43 (Q13148 whole entry): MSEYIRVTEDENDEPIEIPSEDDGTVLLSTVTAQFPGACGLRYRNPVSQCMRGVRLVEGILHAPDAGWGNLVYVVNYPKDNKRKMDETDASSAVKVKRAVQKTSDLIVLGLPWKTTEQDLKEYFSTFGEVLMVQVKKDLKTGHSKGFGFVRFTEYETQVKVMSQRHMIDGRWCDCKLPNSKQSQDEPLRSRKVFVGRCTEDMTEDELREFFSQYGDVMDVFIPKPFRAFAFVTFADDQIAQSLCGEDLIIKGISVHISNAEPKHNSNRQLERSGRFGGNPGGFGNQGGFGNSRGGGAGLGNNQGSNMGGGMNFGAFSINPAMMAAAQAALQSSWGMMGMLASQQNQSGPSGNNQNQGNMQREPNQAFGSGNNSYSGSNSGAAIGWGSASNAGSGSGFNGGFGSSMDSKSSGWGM
For B1, the binding signal is 1.03 R (bound/input frequency ratio).
Turning to B2, the binding signal was 1.56 R (bound/input frequency ratio).
On to B3, for which the binding signal is 0.95 R (bound/input frequency ratio).
The same measure for B4: 0.757 R (bound/input frequency ratio); for B5: 0.821 R (bound/input frequency ratio).
With B6 the figure was 0.833 R (bound/input frequency ratio); with B7, 2.55 R (bound/input frequency ratio).
As for B8, the binding signal is 0.194 R (bound/input frequency ratio).
Turning to B9, the binding signal is 0.359 R (bound/input frequency ratio).
The same measure for B10: 0.163 R (bound/input frequency ratio).
In the case of B11, the binding signal is 3.29 R (bound/input frequency ratio).
With B12, the binding signal is 2.29 R (bound/input frequency ratio).
Take B13: the binding signal was 6.58 R (bound/input frequency ratio).
With B14 the figure was 5.72 R (bound/input frequency ratio); with B15, 6.82 R (bound/input frequency ratio); with B16, 3.16 R (bound/input frequency ratio).
